The source of these data is ChEMBL document CHEMBL3988442, “University of Dundee, Small-Polar-MMV Screening Library” (2021).

SMILES strings stand for the structures. The campaign covered roughly 48,000 compounds. About 13,000 (27%) showed an effect of 50% or more. The list shows a part of the results.

This assay concerns Wolbachia pipientis. The experiment in a line: Anti-Wolbachia Cell-Based Screen. The assay is classed as functional. Further details: scale not given: in the data most compounds retested in dose-response had high values. To be noted: 5 µM.
On to `CC(c1ccco1)N(C(=O)c1cc2c([nH]c1=O)CCCC2=O)C1CC1` (stereo not given), for which the “Percent Effect” value is reported as -5.594%.

As to `CS(=O)(=O)c1ccc(NC(=O)N2C[C@H](O)[C@@H](N3CCOCC3)C2)cc1`, the “Percent Effect” value is listed as -0.5097%.

In the case of `Cc1nccc(-c2cccc(NCc3nc(C(C)C)no3)c2)n1`, the “Percent Effect” value is recorded as 4.778%.

Take `CN(Cc1ccno1)c1nc(C2CCCC2)nc2c1cnn2C`: the “Percent Effect” value amounted to 93.91%.

Turning to `O=C(COc1ccc(Br)cc1F)Nc1cn[nH]c1`, the “Percent Effect” value was -2.369%.

As to `Cc1ccc(-c2cnnc(NCC3CCOCC3)n2)o1`, the “Percent Effect” value is on record as -4.072%.

As to `CC(C)=CCN1C[C@H]2CC[C@@H]1CN(C(=O)c1ccc3[nH]cnc3c1)C2`, the “Percent Effect” value is 1.607%.

Turning to `O=C(Cc1ccsc1)N1CCC(O)(CN2CCc3ccccc3C2)C1` (stereo not given), the “Percent Effect” value was 104.8%.

With `NS(=O)(=O)NCC1(c2ccccc2Br)CC1`, the “Percent Effect” value is listed as -0.7264%.

For the compound `O=C(NCCc1ccncc1)c1ccc(N2CCOCC2)cc1`, the “Percent Effect” value is given as -6.093%.

On to `Cc1cc(C(=O)NCc2ccnc(N(C)C)c2)c(C)o1`, for which the “Percent Effect” value is recorded as 4.439%.

As to `Cn1cnc(S(=O)(=O)NCC2CCN(C(=O)Oc3ccccc3)CC2)c1`, the “Percent Effect” value is on record as -16.29%.

With `CC(C)c1noc(C(C)N2CCN(CCO)CC2)n1` (stereo not given), the “Percent Effect” value is reported as -1.52%.

With `CCOc1cc(CNC(=O)N2CCC(Cc3cnn(C)c3)C2)ccn1` (stereo not given), the “Percent Effect” value is given as 0.1866%.

In the case of `COCCC1CCCCN1Cc1nc(C2CC2)no1` (stereo not given), the “Percent Effect” value turned out to be -11.16%.

For the compound `N[C@H]1CN(C(=O)CCc2ccccn2)C[C@@H]1c1ccccc1`, the “Percent Effect” value is listed as 8.322%.

`CCOc1cccc(CNC(=O)CN2CCC3(CCOC3)C2)c1` (stereo not given): the “Percent Effect” value was -4.928%.

Take `CNC(=O)Cn1nnc(-c2cc3ccccc3o2)n1`: the “Percent Effect” value is -5.513%.

Regarding `CNC(=O)c1cccc(CNC2CCCSc3ccccc32)c1` (stereo not given), the “Percent Effect” value was found to be -0.5699%.

Take `Cc1csc2c(N3CCC(NCCc4ccnn4C)CC3)ncnc12`: the “Percent Effect” value is reported as 1.51%.

Regarding `COCCOC(=O)N1C[C@H]2CC[C@@H]1CN(C1Cc3ccccc3C1)C2`, the “Percent Effect” value is listed as 9.586%.

As for `Cc1nccn1-c1ccc(CNC(=O)c2ccc(O)nc2)cn1`, the “Percent Effect” value is on record as -3.999%.

In the case of `CC(C)c1nnc2n1CCN(C(=O)c1ccc3cc[nH]c3c1)C2`, the “Percent Effect” value was -4.188%.

`Cc1cc(C2CCCN(CCCNS(C)(=O)=O)C2)n[nH]1` (stereo not given): the “Percent Effect” value amounted to -11.22%.

Turning to `CCc1ncc(C(=O)NCC2CCN(Cc3ccncc3)CC2)cn1`, the “Percent Effect” value is -2.292%.

In the case of `COc1ccc(OC)c(CN(Cc2ccco2)Cc2[nH]cnc2C)c1.O=C(O)CC(O)(CC(=O)O)C(=O)O`, the “Percent Effect” value came out at 125%.

As to `CN1CCO[C@@H]2CN(S(=O)(=O)c3cccs3)CC[C@@H]2C1.O=C(O)C(F)(F)F`, the “Percent Effect” value came out at 99.53%.

For `O=C1CC2(CCN(c3nncs3)C2)CN1c1cncnc1` (stereo not given), the “Percent Effect” value stood at 102.2%.

In the case of `CS(=O)(=O)CCCOc1cccc(-n2ccnc2)c1`, the “Percent Effect” value is 0.659%.

Take `CCOc1ccc2nc(CN3CCC(CNC(C)=O)C3)ccc2c1` (stereo not given): the “Percent Effect” value is 0.9569%.

For `Cc1ccc(CNCCCNS(C)(=O)=O)c(Br)c1`, the “Percent Effect” value was 3.842%.

In the case of `O=C(NCC(F)(F)F)c1nnn(-c2ccccc2)c1C(F)(F)F`, the “Percent Effect” value is -4.958%.

Consider `CC(C)(C)SCCNC(=O)[C@@]12CNC[C@@H]1CN(S(C)(=O)=O)C2`, for which the “Percent Effect” value is recorded as 5.951%.

Consider `O=C(NCC1(O)CCc2ccccc21)Nc1ccc2c(c1)OCO2` (stereo not given), for which the “Percent Effect” value is -4.749%.

With `COCC1(C(=O)N2CCC(c3nccn3CC3CC3)CC2)CCC1`, the “Percent Effect” value is recorded as 2.579%.

With `CC1CCCN(C(=O)NCC(F)F)C1` (stereo not given), the “Percent Effect” value was found to be -0.801%.

Regarding `C=C(C)CNC(=O)C1CCCN(C2CCN(C(C)C)CC2)C1` (stereo not given), the “Percent Effect” value is -1.601%.

Take `COc1cc(F)ccc1C(C(=O)O)N(C)Cc1ccon1` (stereo not given): the “Percent Effect” value was determined as 19.52%.

For `COc1ccc(CNC[C@H]2COCc3nc4cccnc4n32)cc1`, the “Percent Effect” value was -4.105%.

`CC(C)(C)c1noc(CN2CCN(C(=O)c3cccs3)CC2)n1`: the “Percent Effect” value was -8.519%.

Take `COCCN(Cc1sccc1C)C(=O)C1CCN(C(C)C)CC1`: the “Percent Effect” value is listed as 1.745%.

In the case of `O=C1CN(C(=O)C2CCOCC2)CCN1Cc1ccc(Cl)cc1`, the “Percent Effect” value is on record as -5.322%.

On to `CC(C)C(=O)N1CCCC([C@@H]2C[C@H](C(F)F)n3ncnc3N2)C1` (stereo not given in full), for which the “Percent Effect” value is given as 140.3%.

`COCCCN(CCOC)C(=O)Nc1ccc(Br)cc1`: the “Percent Effect” value worked out at 130.2%.

In the case of `CCN1CCCC(O)(CNCc2ccc3c(c2)OCO3)C1` (stereo not given), the “Percent Effect” value worked out at -9.558%.

Turning to `CNC(=O)N1CCC2(CC1)c1ncc(-c3cccc(F)c3)n1CCN2C.O=C(O)C(F)(F)F`, the “Percent Effect” value worked out at 101.8%.

`COc1ccc(CC(=O)Nc2c(C)nc(N3CCCC3)nc2C)cc1`: the “Percent Effect” value is on record as 3.23%.

On to `CCn1nc2c(cc1=O)CN(CC(=O)Nc1nncs1)CC2`, for which the “Percent Effect” value was determined as 94.86%.

Consider `Cc1ccc2c(c1)N(C(=O)c1c[nH]c(C)cc1=O)CC(C)O2` (stereo not given), for which the “Percent Effect” value came out at 67.22%.

Consider `COc1ccnc(N2CCC3(CCCN(C(C)C)C3=O)C2)n1` (stereo not given), for which the “Percent Effect” value is given as 10.66%.

As for `CCC1=N[C@@]2(CC[C@@H]3CN(CC4CC4)C[C@@H]32)C(=O)N1`, the “Percent Effect” value is on record as 9.591%.

Regarding `COCc1ncn2c1CN(C(=O)c1ccco1)CC2`, the “Percent Effect” value worked out at 113.2%.

Regarding `COCc1cnc2n1CCN(S(=O)(=O)N(C)C)C2C` (stereo not given), the “Percent Effect” value was 6.284%.

Regarding `Cc1oc(CN(C)C(=O)c2ccc(C(F)(F)F)cc2)cc1C(=O)O`, the “Percent Effect” value is -14.62%.

With `CCc1nc(N)nc(NCc2cnn3cccnc23)c1C`, the “Percent Effect” value is given as -10.8%.
